From PubChem
Cruzain Triton – cruzain (T. cruzi) inhibition with detergent; P25779; purified cruzain, Z-FR-AMC fluorescence, 0.01% Triton; Potency, µM, for inactives: max response, negative = inhibition, usual class: inhibitors; actives 0.43% (n = 200,000);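 further: plate controls were neutral wells for no effect and buffer without enzyme for full effect; nearly all actives have a fitted effect of over 40% in size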
Target sequence (P25779 123-467 limits assumed): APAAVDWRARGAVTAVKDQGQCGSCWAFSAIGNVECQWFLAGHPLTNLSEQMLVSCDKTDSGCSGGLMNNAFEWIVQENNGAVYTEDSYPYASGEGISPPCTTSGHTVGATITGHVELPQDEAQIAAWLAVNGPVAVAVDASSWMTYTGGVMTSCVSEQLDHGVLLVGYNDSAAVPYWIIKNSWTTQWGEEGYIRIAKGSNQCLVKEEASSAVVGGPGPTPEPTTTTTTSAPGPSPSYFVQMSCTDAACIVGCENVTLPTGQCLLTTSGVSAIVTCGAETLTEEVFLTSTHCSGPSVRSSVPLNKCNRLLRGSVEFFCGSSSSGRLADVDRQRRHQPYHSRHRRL
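Purified cruzain (1.5 nM final) was preincubated with compounds for 15 min at room temperature in 100 mM sodium acetate pH 5.5, 5 mM DTT, 0.01% Triton X-100. Reaction started with 2 uM Z-FR-AMC; AMC fluorescence change over 60 s gave activity.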
Cruzain inh noDet – inhibitors of Trypanosoma cruzi cruzain without detergent; P25779; purified cruzain, Z-FR-AMC fluorescence, no detergent; Potency, µM, for inactives: max response, negative = inhibition, hits mostly inhibitors; actives 2.3% (n = 200,000);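 further: plate controls were enzyme without inhibitor for no effect and buffer without enzyme for full effect; nearly all actives have a fitted effect of over 40% in size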
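Purified cruzain at 1.5 nM, pre-incubated 15 min with compound at room temperature in 100 mM sodium acetate pH 5.5, 5 mM DTT, 0.00005% Triton X-100. Reaction started with 2 uM Z-FR-AMC; AMC fluorescence increase over 60 s gives rate.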
Active calls of the source: *; ? = inconclusive. An excerpt weighted towards active compounds, which were near 2.6% of everything screened. The call rests on the fitted dose curve; in most records, active means well fitted curve in the direction sought with a large enough effect; inconclusive means small, poorly fitted or top-dose-only effect, or another doubt; inactive means no such curve, though single readings can be large; an effect the other way counts as inactive or inconclusive. Potency means the concentration at half of the fitted maximal effect.

SMILES	Cruzain Triton	Cruzain inh noDet
O=c1c2ccccc2nnn1CSc1nc2ccccc2c(=O)n1Cc1ccco1	-2%	10µM*
Cc1cccc(C2=NN(c3ccc(Br)cc3)[C@@H](C(=O)N3CCOC3=O)[C@@H]2c2ccccc2)c1	-10%	18µM*
COc1ccc(-c2csc3nc(-c4cccnc4)nc(Cl)c23)cc1OC	13µM*	-13%
Cc1ccccc1Cn1c(CN2CCC(C(=O)NCCN(C)C)CC2)cc2ccccc21	1%	0%
COc1cc2c(cc1NC(=O)Nc1cccc(C)c1)oc1ccccc12	18%	?
COc1cc(NC(=O)COc2cccc(OC)c2)cc(OC)c1	-6%	-12%
CCOC(=O)c1ccc(NC(=O)c2oc(=O)c3ccccc3c2-c2ccccc2)cc1	1%	0%
ClC1=C(Cl)C2(Cl)C3C4C=CC(C4)C3C1(Cl)C2(Cl)Cl (stereo not drawn)	7%	8%
CCOC(=O)N1CCN(c2nc(-c3ccc(Cl)cc3)cs2)CC1	-2%	4%
C[C@@H]1CNCCN1S(=O)(=O)c1cccc2cnccc12	-1%	1%
CCCNc1cc(C)c(C#N)c2nc3ccccc3n12	4%	13%
O=C(Nc1ccccc1)N(Cc1cccs1)c1ccc(Cl)cc1	-2%	-21%
CN(C)c1nc(N(C)C)nc(N(C)C)n1	4%	-2%
Cc1c(NC(=O)c2ccccc2)cc(C(C)C)c(O)c1S(=O)(=O)c1ccc(Cl)cc1	-2%	?
C=CCOC(=O)/C(=C\C=C\c1ccccc1)NC(=O)c1ccccc1	14µM*	?
O=[N+]([O-])c1ccc(OC/C=C2\Oc3ccc([N+](=O)[O-])cc3C2N2CCOCC2)cc1 (stereo not drawn)	-9%	-2%
CO[C@@H]1/C=C\O[C@]2(C)Oc3c(C)c(O)c4c(O)c(cc(O)c4c3C2=O)NC(=O)/C(C)=C\C=C/[C@H](C)[C@@H](O)[C@H](C)[C@H](O)C(C)[C@H](OC(C)=O)[C@@H]1C (stereo partly drawn)	-1%	?
CCOc1ccc2nc(N3CCCC(C(=O)Nc4ccc(OC)c(Cl)c4)C3)sc2c1 (stereo not drawn)	-2%	-7%
C[C@@H]1C(=O)OC2C[C@@]34[C@H]5C[C@@H](C(C)(C)C)[C@@]36C(O)C(=O)O[C@H]6O[C@@]4(C(=O)O5)[C@]21O (stereo partly drawn)	1%	-1%
CC(=O)Nc1ccc2nc(NC(=O)CS(=O)(=O)c3ccc(C)cc3)sc2c1	-4%	-21%
Cc1ccc(/C=C/C(=O)Nc2nc(-c3cccs3)ns2)cc1	-4%	?
O=C1C2=C(Nc3ccccc3SC2c2ccccc2C(F)(F)F)c2ccccc21 (stereo not drawn)	-8%	?
NC(=O)[C@@H]1CCCN1Cc1ccc2c(c1)OCO2	6%	0%
COc1ccccc1CNc1ccc(-c2nc(C)no2)cc1[N+](=O)[O-]	-4%	20µM*
CCOC(=O)c1ccc(NC(=O)CSc2nc(-c3ccc(OC)cc3)cc(C(F)(F)F)c2C#N)cc1	0%	-3%
SMILES	Cruzain Triton	Cruzain inh noDet
COc1cccc(Nc2sc(C(=O)c3ccc4c(c3)OCO4)c(N)c2S(=O)(=O)c2ccccc2)c1	-1%	7.9µM*
Cc1ccc(N(CC(=O)Nc2ccc(C)c(Cl)c2)S(=O)(=O)c2cccs2)cc1	-5%	-26%
CCCC(=O)Nc1ccc2nc(SCc3ccc(C)cc3)sc2c1	3%	13%
C=C1c2cccc(OC)c2O[C@H](C(=O)OCC)[C@@H]1CCC(C)C	0%	?
O=S(=O)(c1ccc2nc(Nc3ccc(F)cc3)ccc2c1)N1CCCC1	1%	-4%
COC(=O)c1cc(=O)n(Cc2ccc3c(c2)OCO3)c(=Nc2ccc(F)c(Cl)c2)s1	-2%	20µM*
COc1cccc(/C(O)=C/c2nc3ccc(C(=O)NCCc4ccc(Cl)cc4)cc3[nH]c2=O)c1	-7%	25µM*
Cc1cc(C(=O)NCC(=O)OCC(=O)Nc2ccc(OC(F)F)cc2)ccc1[N+](=O)[O-]	11µM*	10µM*
Cc1cc(C)c2[nH]c(=O)c(CN(Cc3cccs3)C(=S)NCc3ccco3)cc2c1	-3%	?
COc1ccc2[nH]c3c(NCCCN4CCCC4=O)ncnc3c2c1	?	-23%
COc1ccc(OC)c(CCNC(=O)c2cc3c(-c4ccccc4F)nn(C)c3s2)c1	-3%	1%
CCc1ccc(C(=O)c2cn(CC(=O)Nc3cc(C)ccc3C)c3nc(C)ccc3c2=O)cc1	1%	4%
CCc1ccc(CN(Cc2cn[nH]c2-c2ccc(OC)cc2)C(=O)Nc2ccc(C)c(F)c2)cc1	-9%	-3%
CCC1(CC)Cc2ccccc2-c2nc(-c3ccccc3)oc(=O)c21	-1%	?
CN(C)S(=O)(=O)c1ccc(C(=O)Nc2nnc(Cc3ccccc3)s2)cc1	3%	-24%
CCC(=O)NC(=S)Nc1ccc(NC(=O)c2ccc(C)c([N+](=O)[O-])c2)cc1	-3%	10µM*
C[C@H]1C(c2ccccc2)=NN(c2ccccc2)[C@@H]1CO	2%	-27%
O=C(Nc1ccc(Nc2ccc3c(c2)C(=O)c2ccccc2C3=O)c2c1C(=O)c1ccccc1C2=O)c1ccccc1	2%	11%
O=C(CSc1nnc(CNC(=O)c2c(F)cccc2Cl)o1)Nc1cccc(F)c1	-4%	-3%
Cn1cc(/C=C(\C#N)C(=O)Nc2ncc(Cc3cccc(Cl)c3)s2)c2ccccc21	-6%	7.9µM*
O=C(CN1C(=O)C2CC=CCC2C1=O)Nc1nnc(SCc2c(Cl)cccc2Cl)s1 (stereo not drawn)	1%	16µM*
CC(=O)Oc1cc(-c2coc3cc(OC(C)=O)c(OC(C)=O)c(OC(C)=O)c3c2=O)cc(OC(C)=O)c1OC(C)=O	-8%	-8%
O=C(COC(=O)[C@H](Cc1ccccc1)NC(=O)c1ccco1)NC(c1ccccc1)c1ccccc1	-7%	5%
O=C(NC(=S)Nc1cc(Cl)ccc1N1CCOCC1)c1ccc(-c2cccc(Cl)c2)o1	5%	7.9µM*
Nc1ccc2cc3ccccc3cc2c1	0%	13µM*
SMILES	Cruzain Triton	Cruzain inh noDet
Cc1ccc(-n2c(C)cc(/C=C3/C(=N)N4C(c5ccccc5)=CSC4=NC3=O)c2C)cc1	1%	6.3µM*
COC(=O)c1sccc1NC(=S)N1CCN(c2cccc(C)c2C)CC1	-2%	16µM*
CN(C/C=C\c1ccccc1)Cc1cccc2ccccc12	-9%	-16%
Cc1cc(NC(=O)c2oc3c(c2C)-c2[nH]ncc2CC3)ccc1Br	-6%	-24%
Cc1nn(Cc2ccc(Cl)c(Cl)c2)c(C)c1NC(=O)c1sc2ccccc2c1Cl	6%	16µM*
COc1ccc(OC)c(NC(=O)CSc2n[nH]c(-c3ccccc3Cl)n2)c1	-1%	3%
O=C(NCCCO)Nc1ccc2nc(-c3ccco3)c(-c3ccco3)nc2c1	13µM*	7.9µM*
Cc1c(C(=O)NCc2ccc3c(c2)OCO3)oc2ccc(S(=O)(=O)N3CCCC3)cc12	-1%	16µM*
O=C1CC(=C(c2ccccc2)c2ccccc2)C(=O)N1CCCN1CCN(c2cccc(Cl)c2)CC1	-1%	?
COc1ccc(CNC(=O)Nc2ccc3c(c2)N(C)C(=O)c2ccccc2S3)cc1	-3%	4%
COc1ccc(C(=O)NCc2ccc3c(c2)CCN3C(=O)c2ccccc2)cc1	-1%	14%
